This note sets out measurements from PubChem BioAssay (NCATS).

Experiment [1] can be described thus: qHTS assay for small molecule agonists of the antioxidant response element (ARE) signaling pathway measured by Nrf2-dependant transcriptional activity - cell viability counter screen (AID 720653; active = well fitted curve in the direction sought with a large enough effect in the repeat runs; an effect the other way counts as inactive or inconclusive; also: potency is read from the fitted curve at half-maximal effect; as to max response: % is scaled to controls: 0 for no effect and ±100 for the full control effect). The following applies: ARE-bla HepG2 viability, CellTiter-Glo ATP luminescence, 16 h; max response: active compounds read low. An outline of the steps: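 ARE-bla HepG2 cells treated with compounds for 16 h at 37C; this counter screen measures viability as intracellular ATP by CellTiter-Glo luminescence after 30 min at room temperature.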
For orientation: In qHTS, concentration-response curves come from the screen itself.

Experiment [2] can be described thus: Cell Viability - BJ (AID 421; calls by dose curve;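 also: potency is read from the fitted curve at half-maximal effect; cells exposed to compound for 40 hours at 37 °C before readout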). As to conditions: BJ fibroblast viability, qHTS. An outline of the steps: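 Cytotoxicity in human BJ foreskin fibroblasts is scored as loss of cellular ATP after a 40-hour exposure, measured by luciferase luminescence. Controls are DMSO and 100 uM tamoxifen.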
Experiment [3] can be described thus: Cell Viability - Hek293 (AID 427;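 active = compounds whose dose-response curve shows a full or clear partial loss of cell viability, called from curve shape rather than a numeric limit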;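 also: potency is read from the fitted curve at half-maximal effect; cells exposed to compound for 40 hours at 37 °C before reading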). The following applies: qHTS. An outline of the steps:
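qHTS, human embryonic kidney (adenovirus-transformed) cells; 40 hr cpd, 37 °C; CellTiter-Glo ATP luminescence. Norm: DMSO = 0, 100 uM tamoxifen = 100% inhibition. Hill-fit AC50.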

Experiment [4] can be described thus: Cell Viability - HepG2 (AID 433; calls by dose curve;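 also: potency is read from the fitted curve at half-maximal effect; cells exposed to compound for 40 hours; potency for ATP loss meaning cytotoxicity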). As to conditions: qHTS. Put shortly:
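HepG2 cells, 1500 per well, treated 40 hr at 37 °C in complete medium; viability from intracellular ATP by CellTiter-Glo luminescence. Normalized to DMSO and 100 uM tamoxifen; AC50 from Hill fit of qHTS concentration-response.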

A short description of experiment [5]: Cell Viability - MRC5 (AID 434; calls by dose curve;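 also: potency is read from the fitted curve at half-maximal effect; cells exposed to compound for 40 hours at 37 °C; potency reflects cytotoxicity seen as loss of intracellular ATP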). The following applies: MRC5 lung fibroblast viability, qHTS. An outline of the steps: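 ATP luminescence read-out (CellTiter-Glo, 20 min RT) after 40 hr, 37 °C compound exposure of 1500 MRC5 cells/well. Data normalized to DMSO (basal) and 100 uM tamoxifen (100% inhibition); AC50 from standard Hill equation.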
Experiment [6] in a line: Cell Viability - SK-N-SH (AID 435; calls by dose curve;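 also: potency is read from the fitted curve at half-maximal effect; compound exposure lasted 40 h at 37 °C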). The following applies: SK-N-SH neuroblastoma cell viability qHTS. Put shortly:
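SK-N-SH neuroblastoma cells (1500/well) treated 40 h at 37 °C in complete medium; viability read as cellular ATP by CellTiter-Glo luminescence. Normalized to DMSO and 100 uM tamoxifen; AC50 from Hill fits of qHTS concentration-response.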

A short description of experiment [7]: Cell Viability - HUV-EC-C (AID 542).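 Also: cells exposed to compound for 40 hours; % is scaled to controls: 0 for no effect and ±100 for the full control effect; nearly all actives have a fitted effect of over 35% in size.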 As to conditions: HUV-EC-C endothelial cell viability, qHTS; series mostly up to 92.2 µM. An outline of the steps:
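Concentration-dependent ATP loss in HUV-EC-C cells is the measure. Exposure lasts 40 hr at 37 °C; luminescence follows CellTiter-Glo addition, and Hill fits give AC50.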

A short description of experiment [8]: Cell Viability - Mesenchymal (AID 546).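 Also: cells exposed to compound for 40 hours before reading.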 As to conditions: mesenchymal cells viability, qHTS; series mostly up to 91.7 µM. An outline of the steps:
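Human renal mesenchymal cells (glomerulus-derived), 1000 cells/well, 5 hr 37 °C pre-incubation; compound 40 hr, 37 °C; CellTiter-Glo, 20 min RT; luminescence; AC50 via Hill equation.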

The nature of experiment [9]: Cellular Toxicity (caspase-3) HepG2 (AID 654).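 Also: cells exposed to compound for 16 hours before reading; 0% = DMSO alone and 100% = caspase signal from 100 µM tamoxifen.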 The following applies: HepG2 caspase-3 activation, luminescence, 0% = DMSO only, 100% = tamoxifen; series mostly up to 92.2 µM. Put shortly:
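Concentration-response AC50 values reflect caspase-3/7 induction in HepG2 cells after 16 hours of compound exposure, quantified by luminescence from liberated aminoluciferin and referenced to 100 uM tamoxifen as full stimulation.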

Experiment [10] can be described thus: Cellular Toxicity (caspase-3) HUV-EC-C (AID 656). As to conditions: HUV-EC-C cells, caspase-3 activation (apoptosis), vehicle = 0, 100 µM tamoxifen = 100%; series mostly up to 92.2 µM. Put shortly: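 HUV-EC-C cells (1000/well) in complete medium, compound-treated 16 h at 37 °C; caspase-3/7 activity read by Caspase-Glo 3/7 luminescence. Normalized to DMSO (basal) and 100 uM tamoxifen (100%); AC50 from Hill-equation concentration-response fits.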

Experiment [11] can be described thus: Cellular Toxicity (caspase-3) SHSY5Y (AID 657). The following applies: SH-SY5Y caspase-3 activation, DMSO zero, 10 µM staurosporine = 100%; series mostly up to 91.7 µM. An outline of the steps: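 SH-SY5Y human neuroblastoma cells, 1500/well, exposed to compound for 16 hours at 37 °C in complete medium. Caspase-3/7 activity read by Caspase-Glo luminescence after 1 hr at room temperature, normalized to DMSO and 10 uM staurosporine; AC50 from Hill fit.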

Experiment [12] in a line: Cellular Toxicity (caspase-3) BJ (AID 658). As to conditions: BJ fibroblasts, luminescence, normalized: DMSO 0%, staurosporine 100%; series mostly up to 91.7 µM. An outline of the steps:
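qHTS, BJ fibroblasts, 1000 cells/well; 5 hr preincubation, 16 hr compound, 37 °C; Caspase-Glo 3/7 reagent, 1 hr RT; luminescence. DMSO = 0%, 10 uM staurosporine = 100%. Hill-equation AC50.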

A short description of experiment [13]: Cellular Toxicity (caspase-3) MRC-5 (AID 659). As to conditions: MRC-5 cells, luminescence, normalized: DMSO 0%, 10 µM staurosporine 100%; series mostly up to 91.7 µM. Put shortly:
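MRC-5 fibroblasts, 1500/well; 16 h cpd, 37 °C; Caspase-Glo 3/7, 1 h RT; lumi read. Norm: DMSO = 0%, 10 uM staurosporine = 100%. Hill-fit AC50 from qHTS conc-response.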

Experiment [14] is described as follows: Cellular Toxicity (caspase-3) SK-N-SH (AID 661). As to conditions: SK-N-SH caspase-3 activation, qHTS, DMSO as zero, staurosporine as full; series mostly up to 91.7 µM. An outline of the steps: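 Apoptosis readout in SK-N-SH neuroblastoma: Caspase-Glo 3/7 luminescence following 16 hr treatment in complete culture medium. Normalization used DMSO and 10 uM staurosporine controls.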

A short description of experiment [15]: Cellular Toxicity (caspase-3) H-4-II-E (AID 663).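 Also: cells exposed to compound for 16 hr before readout.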 The following applies: H-4-II-E rat hepatoma, scaled: DMSO 0%, 100 µM tamoxifen 100%; series mostly up to 92.2 µM. An outline of the steps:
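H-4-II-E rat hepatoma, 1500 cells/well, 5 hr settle at 37 °C; compound 16 hr, 37 °C, complete medium; Caspase-Glo 3/7, 20 min RT; luminescence. DMSO = 0%, 100 uM tamoxifen = 100%; Hill-equation AC50.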

A short description of experiment [16]: Cellular Toxicity (caspase-3) Hek293 (AID 664).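 Also: cells exposed to compound for 16 h at 37 °C before readout.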 The following applies: HEK293 caspase-3 activation, DMSO = 0%, 100 µM tamoxifen = 100%; series mostly up to 92.2 µM. Put shortly:
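Apoptosis readout: Caspase-Glo 3/7 signal in human HEK293 cells following 16-hour compound incubation. Responses scaled between DMSO baseline and 100 uM tamoxifen.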

Experiment [17] can be described thus: MultiTox-Fluor Cytotoxicity Assay - LYMP1-003 - Dead Cells (AID 961). Also: nearly all actives have a fitted effect of over 70% in size. Also: potency is read from the fitted curve at half-maximal effect. The following applies: LYMP1-003 lymphoblastoid cells, dead-cell protease fluorescence; series mostly up to 92.2 µM. Put shortly:
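LYMP1-003 lymphoblastoid, 2500 cells/well, 5 hr settle then 16 hr cpd at 37 C; MultiTox-Fluor reagent 60 min RT; Ex/Em 485/520 dead-cell signal; norm. DMSO = 0%, 15 uM tetraoctylammonium bromide = 100%; Hill AC50.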

The nature of experiment [18]: qHTS assay for small molecule disruptors of the mitochondrial membrane potential - 5 hr assay (AID 651755; calls by dose curve; also: nearly all actives have a fitted effect of over 40% in size; also: potency is read from the fitted curve at half-maximal effect). As to conditions: JC-1-type ratio dye; series mostly up to 92.2 µM. An outline of the steps:
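Read-out: ratiometric Mito-MPS fluorescence, green monomer (ex 490/em 535) vs red mitochondrial aggregate (ex 540/em 590). HepG2 cells treated 5 hr at 37C before 30 min dye loading.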

The target in experiment [19] is Peroxisome proliferator-activated receptor alpha (Homo sapiens) (UniProt Q07869). The experiment in a line: qHTS assay for small molecule agonists of the peroxisome proliferator-activated receptor alpha (PPARalpha) signaling pathway (AID 651778). Also: % of control where 0% means no effect. The following applies: PathHunter PPARalpha complementation, chemiluminescence, 6 h; active compounds read high. Put shortly:
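Enzyme-fragment complementation assay in which ligand-bound PPARalpha translocates and forms an active enzyme that generates chemiluminescence. Cells were plated overnight, exposed to compound for 6 hr at 37 C, and then given detection reagent for 60 min at room temperature.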

For experiment [20], the target named is Nuclear receptor ROR-gamma (Homo sapiens) (UniProt P51449). The experiment in a line: qHTS assay for small molecule antagonists of the retinoid-related orphan receptor gamma (ROR-gamma) signaling pathway (AID 651802). Also: nearly all actives have a fitted effect of over 60% in size. Also: potency is read from the fitted curve at half-maximal effect. The following applies: ROR-gamma antagonist cell reporter assay; series mostly up to 92.2 µM. Put shortly:
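Doxycycline-induced reporter activity in engineered CHO cells (TET-inducible ROR, RORE-LUC) was measured by luminescence after 16hr compound exposure at 37C.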

Values joined by “and” are separate entries in the source; they are usually repeats but may differ in a detail not shown here. Identical values can stand only once. Values without a mark were called inactive. Records with an inconclusive call do not appear. Active and inactive are the calls of the source. Unless noted, calls follow the shape of the dose curve; as a rule, active = well fitted curve in the direction sought with a large enough effect; inconclusive = small, poorly fitted or top-dose-only effect, or another doubt; inactive = no such curve, though single readings can be large; an effect the other way counts as inactive or inconclusive.

Nuclear receptor ROR-gamma (Homo sapiens), sequence (P51449 whole entry, looked up): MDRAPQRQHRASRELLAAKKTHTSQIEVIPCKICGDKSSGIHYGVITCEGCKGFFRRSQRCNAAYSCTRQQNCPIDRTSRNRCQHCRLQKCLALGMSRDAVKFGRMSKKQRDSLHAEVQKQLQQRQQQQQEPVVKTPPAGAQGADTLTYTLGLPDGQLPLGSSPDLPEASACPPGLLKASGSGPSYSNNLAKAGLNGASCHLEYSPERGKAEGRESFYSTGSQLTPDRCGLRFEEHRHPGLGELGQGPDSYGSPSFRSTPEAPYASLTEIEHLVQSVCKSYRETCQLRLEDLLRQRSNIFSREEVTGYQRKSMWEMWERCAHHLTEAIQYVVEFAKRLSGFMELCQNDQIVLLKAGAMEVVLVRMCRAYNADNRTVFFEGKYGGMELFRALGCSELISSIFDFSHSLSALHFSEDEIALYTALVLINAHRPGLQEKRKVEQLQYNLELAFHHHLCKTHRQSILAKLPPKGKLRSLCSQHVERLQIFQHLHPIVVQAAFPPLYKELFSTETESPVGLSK
Peroxisome proliferator-activated receptor alpha (Homo sapiens), sequence (Q07869 whole entry, looked up, the tested form may be a part): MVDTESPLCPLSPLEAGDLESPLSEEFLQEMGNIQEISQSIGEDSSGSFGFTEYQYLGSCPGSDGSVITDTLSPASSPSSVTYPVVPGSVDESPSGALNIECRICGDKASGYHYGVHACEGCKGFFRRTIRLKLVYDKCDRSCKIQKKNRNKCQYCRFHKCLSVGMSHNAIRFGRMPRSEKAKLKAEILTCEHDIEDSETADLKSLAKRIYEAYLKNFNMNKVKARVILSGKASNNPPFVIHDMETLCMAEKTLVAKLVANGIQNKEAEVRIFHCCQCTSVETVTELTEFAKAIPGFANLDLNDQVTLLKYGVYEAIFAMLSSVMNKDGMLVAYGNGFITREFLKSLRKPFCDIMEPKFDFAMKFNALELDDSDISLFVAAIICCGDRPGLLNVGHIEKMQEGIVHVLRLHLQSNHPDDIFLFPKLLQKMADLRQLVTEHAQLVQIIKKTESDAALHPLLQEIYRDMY

For the compound `Nc1nc(N)c2nc(CNc3ccc(C(=O)NC(CCC(=O)O)C(=O)O)cc3)cnc2n1` (configuration not stated), the Potency in experiment [1] was 0.0126 µM (active).
In the case of `CC(C)COC(=O)c1ccccc1C(=O)OCC(C)C`, the Potency in [2], in experiment [3], in experiment [4], in experiment [5] and in experiment [6] was above 92 µM each time. For the same compound, the call in [7], in [8], in experiment [9], in [10], in experiment [11] and in experiment [12] was inactive. The compound was called inactive in experiment [13], in experiment [14], in [15] and in experiment [16]. The Potency entry in [17], in experiment [18] and in experiment [20] was “inactive” each time. The max response in experiment [19] is -0.716%; in experiment [1] it was 7.97%.
With `Oc1ccccc1O`, the results for the Potency in experiment [17] and in [20] were 12.6 µM (active) and 5.96 µM (active), respectively.
On to `CC(=O)/C=C/c1ccccc1`, for which the Potency in [2], in experiment [3], in experiment [4], in [5] and in [6] was above 92 µM throughout. For the same compound, the compound was called inactive in [7], in experiment [8], in [9], in experiment [10], in experiment [11] and in [12]. The compound was classed as inactive in experiment [13], in [14], in experiment [15] and in experiment [16]. In addition, the Potency result in [17], in experiment [18] and in experiment [20] was “inactive” each time. Moreover, the max response in experiment [19] is -5.69%; in experiment [1] it was -6.98%.
As for `COC1=CC(=O)OC(CCc2ccc3c(c2)OCO3)C1` (configuration not stated), the Potency in [2], in experiment [3], in experiment [4], in experiment [5] and in experiment [6] was above 92 µM each time. The compound was classed as inactive in experiment [7], in experiment [8], in [9], in [10], in experiment [11] and in experiment [12]. Moreover, the compound was called inactive in [13], in [14], in experiment [15] and in experiment [16]. Besides, the Potency result in experiment [17], in experiment [18] and in experiment [20] was “inactive” each time. Moreover, the figures for the max response in experiment [19] and in [1] were -0.116% and -4.13%, respectively.
For the compound `Oc1ccccc1Cl`, the Potency in experiment [2], in experiment [3], in [4], in experiment [5] and in [6] was above 92 µM each time. Besides, the result in [7], in [8], in experiment [9], in [10], in experiment [11] and in [12] was inactive. Further, the compound was called inactive in [13], in experiment [14], in [15] and in [16]. For the same compound, the Potency result in experiment [17] and in [18] was “inactive” throughout. The max response is -3.34% in experiment [19] and -1.76% in experiment [1].
Turning to `c1ccc(Nc2ccc3ccccc3c2)cc1`, the Potency in experiment [2] is above 92 µM; in experiment [3] it was above 92 µM; in experiment [4], above 92 µM; in experiment [5], above 92 µM; in [6], above 92 µM; in experiment [18] it was 42.2 µM (active). Further, the outcome in experiment [7], in experiment [8], in experiment [9], in experiment [10], in experiment [11] and in experiment [12] was inactive. For the same compound, the outcome in experiment [13], in experiment [14], in [15] and in experiment [16] was inactive. Besides, the Potency result in [17] and in experiment [20] was “inactive” in each case. The max response in [19] was 18.5% and 8.75%; in [1], -8.38% and -2.45%.
Regarding `c1ccc2c(c1)-c1cccc3cccc-2c13`, the Potency in experiment [2], in [3], in experiment [4], in experiment [5] and in experiment [6] was above 92 µM throughout. Moreover, the result in experiment [7], in [8], in experiment [9], in experiment [10], in [11] and in [12] was inactive. Moreover, the call in experiment [13], in experiment [14], in experiment [15] and in experiment [16] was inactive. Also, the Potency entry in experiment [17], in experiment [18] and in experiment [20] was “inactive” each time. The max response in experiment [19] is -3.35% and -1.28%; in [1], -12% and 0.837%.
Turning to `CCOC(=O)c1ccccc1N`, the Potency in [2], in experiment [3], in experiment [4], in [5] and in experiment [6] was above 92 µM in each case. Further, the compound was classed as inactive in [7], in experiment [8], in [9], in [10], in [11] and in [12]. Further, the compound was classed as inactive in [13], in experiment [14], in experiment [15] and in experiment [16]. The Potency result in experiment [17], in [18] and in experiment [20] was “inactive” in each case. In addition, the max response in [19] was -7.33%; in experiment [1], 3.82%.
